Only a selection was taken, and hits are over-represented in it overall.
FECH block – inhibitors of human ferrochelatase | P22830 | purified FECH, Ni-mesoporphyrin absorbance 550 nm | calls only at 10 µM (by protocol) | actives 3.3% (n = 20,000) | AID 1671448;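 active = enzyme reaction rate more than 3 SD below the solvent-only control wells on the same plate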;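 also: lower slope than DMSO wells means FECH inhibition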
Target sequence (P22830 whole entry, looked up): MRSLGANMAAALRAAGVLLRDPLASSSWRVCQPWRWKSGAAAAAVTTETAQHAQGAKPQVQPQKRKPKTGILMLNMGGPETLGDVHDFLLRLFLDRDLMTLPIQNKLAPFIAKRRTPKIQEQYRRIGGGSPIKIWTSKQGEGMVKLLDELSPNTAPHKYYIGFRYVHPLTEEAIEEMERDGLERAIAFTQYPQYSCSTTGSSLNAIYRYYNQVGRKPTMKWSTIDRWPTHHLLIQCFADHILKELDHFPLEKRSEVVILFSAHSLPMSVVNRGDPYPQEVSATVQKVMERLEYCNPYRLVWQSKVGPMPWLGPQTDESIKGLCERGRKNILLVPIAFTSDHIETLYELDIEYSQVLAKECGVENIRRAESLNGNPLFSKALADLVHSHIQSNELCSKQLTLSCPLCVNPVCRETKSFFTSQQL
Of the large screens only hits and unclear results are named; the others gave an inactive call.

Cc1cccc(N(Cc2nc3nc(C)cc(C)n3n2)C(=O)c2ccc(F)cc2)c1	FECH block active
COc1ccc(N2CCN(CCCNC(=O)c3cccn3-c3nnc(N4CCCCC4)s3)CC2)cc1	none
O=C(CN1CCCN(Cc2cccc(Cl)c2)S1(=O)=O)Nc1ccc2c(c1)OCO2	none
CCOc1ccccc1CN(CC)C(=O)c1ccc2nccn2c1	none
Cc1cccc(CN2CCCN(CC(=O)NC3CCCC3)S2(=O)=O)c1	none
O=C(NCCc1c[nH]c2ccccc12)c1nc[nH]c1C(=O)NCc1ccccn1	none
Cc1nn(C)c(Cl)c1S(=O)(=O)N1C[C@@H]2[C@@H]3CC[C@@H](C3)[C@@H]2C1	none
CCOC(=O)c1cc2n(n1)CC(C)(C(=O)NCCC(C)C)N(c1cc(C)cc(C)c1)C2=O (stereo not given)	FECH block active
COc1cccc(S(=O)(=O)N2CCN(Cc3nc4cccnc4n3-c3ccccc3)CC2)c1	none
Cc1ccc(NCc2nc3nc4c(c(=O)n3[nH]2)CCC4)c(C)c1	FECH block active
CC(C)CCNC(=O)c1nc[nH]c1C(=O)NCc1cccc(C(F)(F)F)c1	none
Cc1ccc(-c2cc(N3CCN(S(C)(=O)=O)CC3)ncn2)cc1	none
O=C(CN1c2ccc(Br)cc2-c2ccccc2S1(=O)=O)NCc1cccnc1	FECH block active
CCn1c(-c2cc(C3CC3)[nH]n2)n[nH]c1=O	FECH block active
Cc1nc2nc(C3CC3)[nH]n2c(=O)c1NC(=O)Nc1ccc(Cl)cc1	none
CCn1c(C2CCCN(S(=O)(=O)N3CCCC3)C2)n[nH]c1=O (stereo not given)	none
CCC(C)NC(=O)c1ccc(Cn2c(=O)c3cc(OC)c(OC)cc3n(CC(N)=O)c2=O)cc1 (stereo not given)	none
Cc1cccc(N(Cc2nc3nc(C)cc(C)n3n2)C(=O)c2cccc(Cl)c2)c1	FECH block active
COc1ccc(-c2ncc3c(=O)n(CCN4CCOCC4)c(=O)n(C)c3n2)cc1	none
Cc1cnc(CNC(=O)c2ccc(CC3CCCNC3)cc2)cn1 (stereo not given)	none
CCN1C(SCC(=O)Nc2c(C)cc(C)cc2C)=NS(=O)(=O)c2ccccc21	FECH block active
COc1ccc(C)cc1Nc1c(-c2ccc3c(c2)CCCC3)c(=O)c1=O	none
Cc1ccc(C(=O)N2CCCN(C)C3(CCN(C)CC3)C2)c2ccccc12	none
O=C(Nc1ccc(Br)cc1F)N1CCC(n2cnc3cccnc32)CC1	FECH block active
Cc1cc(-n2ncc3ccccc32)cnc1N	none
O=C(Nc1nc2n(n1)C(c1ccc(Cl)cc1)C=C(c1ccc(Cl)cc1)N2)c1cccnc1 (stereo not given)	FECH block active
Cc1ccc(Cl)c(-c2nccn2CCN2CCNC2=O)c1F	none
Cc1n[nH]c(C)c1C(C)Nc1nc(C2CCCC2)nc2c1cnn2C (stereo not given)	none
CCOC(=O)CCC(=O)Nc1cc(C)nn1-c1ncnc2c1cnn2-c1ccc(F)cc1	none
Cc1ccc(-c2nc(CSc3nc4c(c(=O)[nH]3)CCCC4)c(C)o2)cc1	none
Cc1ccc(N2C(=O)CCS2(=O)=O)cc1S(=O)(=O)Nc1ccc(C(C)(C)C)cc1	none
O=C(NC1C=CS(=O)(=O)C1)c1cn[nH]c1-c1cccc(F)c1 (stereo not given)	none
COc1cc2c(=O)n(Cc3ccc(C(=O)NC4CCCC4)cc3)c(=O)n(CC(N)=O)c2cc1OC	none
Cc1nn(C)c(C)c1CNC(=O)c1ccc(CN2C(=O)CCn3nccc32)cc1	none
CCC(C(=O)Nc1ccc(Nc2nc(C)cc(Nc3ccccc3)n2)cc1)c1ccccc1 (stereo not given)	none
CNC(=O)c1ccc(Cn2c(=O)c3cc(OC)c(OC)cc3n(CC(=O)Nc3ccccc3)c2=O)cc1	none
Cc1ncsc1CCC(=O)NCc1nncn1C1CCCCC1	none
O=C(CN1C(=O)C2CCCCN2C(=O)c2ccccc21)N1CCN(Cc2ccccc2)CC1 (stereo not given)	none
CCCc1cc(=O)n2[nH]c(CNc3ccc(CC)cc3)nc2n1	none
CN(CCc1ccccc1)C1(C(=O)NC2CCCOC2)Cc2ccccc2C1 (stereo not given)	none
CC(C)CCNC(=O)c1[nH]cnc1C(=O)NC(c1ccccc1)c1ccccc1	none
c1ccc(-c2ncn(CCc3cnc[nH]3)c2-c2ccncc2)cc1	none
Cc1cc(N2CC[C@@H](c3ccc4c(c3)OCO4)[C@H](O)C2)nc2cc(F)ccc12	none
Cc1ccccc1-c1ncc(CNCc2cccnc2-n2cncn2)s1	none
CSc1nc(NCCC2=CCCCC2)c(C#N)c(-c2ccccc2)n1	FECH block active
CCC(C(=O)N(Cc1nc2nc(C)cc(C)n2n1)c1cccc(C)c1)c1ccccc1 (stereo not given)	none
CCOc1ccccc1-c1cc(C(=O)OC)n(C)c1	none
CC(=O)c1cc(CC(=O)NCc2ccsc2)cs1	none
COCC1(C(=O)N(C)Cc2ncc(C)c(OC)c2C)CCC1	none
CCN1C(SCC(=O)N2CCN(c3ccccc3)CC2)=NS(=O)(=O)c2ccccc21	FECH block active
O=C(Nc1nc2n(n1)C(c1ccccc1)C=C(c1ccc(Cl)cc1)N2)c1ccc(Cl)cc1 (stereo not given)	none
Cc1ccccc1C(CNC(=O)c1cn2cccnc2n1)N(C)C (stereo not given)	none
CCN(CC)C(=O)[C@@H]1C[C@@H](N)CN1C(=O)c1c(C)c2cc(F)ccc2n1C	none
O=C(Cn1c(=O)oc2ccccc21)N1CCN(CCc2ccncc2)CC1	none
CN1C(=O)C2(CCCN(C(=O)c3cnn4c3CCCC4)C2)c2ccccc21 (stereo not given)	none
COc1ccc(CNC(=O)CN2CCCN(Cc3ccccc3Cl)S2(=O)=O)cc1	none
CCOc1ccc(NC(=O)CN2CCCN(Cc3ccccc3)S2(=O)=O)cc1	FECH block active
Nc1ccc(S(=O)(=O)N2CCOCC2)cc1S(N)(=O)=O	FECH block active
CCOC(=O)c1cc2n(n1)CC(C)(C(=O)NCCC(C)C)N(c1ccc(Cl)cc1)C2=O (stereo not given)	none
CN1CCNC(=O)C12CCN(C(=O)c1cc(-c3cccs3)nn1C)CC2	none
Cc1ccc(C(=O)Nc2nc3n(n2)C(c2ccccc2)C=C(c2ccccc2)N3)cc1 (stereo not given)	none
COc1cc(OC)c(Nc2c(-c3ccc4c(c3)CCCC4)c(=O)c2=O)cc1Cl	none
O=C1NCC2(CCN(C(=O)c3ccc4cccc(Cl)c4n3)CC2)O1	none
CCc1cc(N2CCN(c3cccc(C(F)(F)F)c3)CC2)n2ncnc2n1	none
CCc1nc(C)sc1CNC(=O)c1sccc1NC(C)=O	none
O=S(=O)(Nc1nc2n(n1)C(c1ccc(F)cc1)C=C(c1ccccc1)N2)c1ccc(Cl)cc1 (stereo not given)	none
Cc1cccc(N(Cc2nc3nc(C)cc(C)n3n2)C(=O)CC(C)C)c1	none
CCCCOc1ccc(S(=O)(=O)N2CCN(c3nc(C)cc(N4CCCCC4)n3)CC2)cc1	none
COc1ccccc1NC(=O)CN1CCN(Cc2ccccc2Cl)S1(=O)=O	none
O=C(CN1CCC(c2ccccc2C(=O)O)C1)NCc1ccccn1 (stereo not given)	none
COc1ccc(S(=O)(=O)Nc2cnc(N3CC=C(c4ccccc4C)CC3)c(C(=O)O)c2)cc1	none
COc1ccc(-c2cc(C(=O)NCc3ccccc3C)[nH]n2)cc1S(N)(=O)=O	none
Cc1cccc(N(Cc2nc3nc(C)cc(C)n3n2)C(=O)C(C)C)c1	FECH block active
Cc1ccc(NC(=O)CN2CCN(Cc3ccc(F)cc3)S2(=O)=O)cc1C	none
Cc1ccc(-n2c(CN3CCN(S(=O)(=O)c4cc(F)cc(F)c4)CC3)nc3cccnc32)cc1	FECH block active
O=C1CC2(CCN(CCc3ccccc3)CC2)CN1	FECH block active

Assay outcomes deposited in PubChem BioAssay by Corson Lab, School of Medicine, Indiana University.
